# Test results as given in the supplement of paper PMC12282887.
# ± gives the standard deviation of the averaged measurements.
# Experiments:
# Assay in all cases: promoter activity interaction Z-score (Lux/OD deviation from empty-vector control); higher = stronger promoter induction by the compound
# [1] = test system: E. coli BW25113 robp lux reporter
# In short: (§1)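 Low-copy luxCDABE promoter reporters were carried by E. coli BW25113, either wild type or lacking one of three genes, grown in 40 µl LB Lennox in 384-well plates at 37°C. Each compound was run at four 1:2 dilutions in biological duplicates, with OD600 and luminescence read every 30 min for 12 h. Integration used 0–8 h for wild type and 1–9 h for deletion strains, and wells under 10% of the median growth value were removed. Luminescence normalised to growth was fitted against a control, and the Z-transformed residual is the score.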
# [2] = test system: E. coli BW25113 soxSp lux reporter
# In short: as §1
# [3] = test system: E. coli BW25113 tolCp lux reporter
# In short: as §1
# [4] = 22.7 µg/ml, genetic background: wild type
# [5] = 22.7 µg/ml, genetic background: ΔmarA
# [6] = 22.7 µg/ml, genetic background: Δrob
# [7] = 22.7 µg/ml, genetic background: ΔsoxS
# [8] = 45.3 µg/ml, genetic background: wild type
# [9] = 45.3 µg/ml, genetic background: ΔmarA
# [10] = 45.3 µg/ml, genetic background: Δrob
# [11] = 45.3 µg/ml, genetic background: ΔsoxS
# [12] = 90.6 µg/ml, genetic background: wild type
# [13] = 90.6 µg/ml, genetic background: ΔmarA
# [14] = 90.6 µg/ml, genetic background: Δrob
# [15] = 90.6 µg/ml, genetic background: ΔsoxS
# [16] = 181.2 µg/ml, genetic background: wild type
# [17] = 181.2 µg/ml, genetic background: ΔmarA
# [18] = 181.2 µg/ml, genetic background: Δrob
# [19] = 181.2 µg/ml, genetic background: ΔsoxS
compound,measurement,setting,value
C[C@]12CCC(=O)C=C1CC[C@@H]1[C@@H]2[C@@H](O)C[C@@]2(C)[C@H]1CC[C@]2(O)C(=O)CO [Hydrocortisone],promoter activity interaction Z-score,[1]; [4],0.0773 ± 1.2
same,promoter activity interaction Z-score,[1]; [5],0.0463 ± 0.066
same,promoter activity interaction Z-score,[1]; [6],0.694 ± 1.1
same,promoter activity interaction Z-score,[1]; [7],-0.236 ± 0.064
same,promoter activity interaction Z-score,[1]; [8],-0.333 ± 0.93
same,promoter activity interaction Z-score,[1]; [9],0.247 ± 0.23
same,promoter activity interaction Z-score,[1]; [10],0.312 ± 0.14
same,promoter activity interaction Z-score,[1]; [11],0.174 ± 0.55
same,promoter activity interaction Z-score,[1]; [12],-0.0645 ± 0.73
same,promoter activity interaction Z-score,[1]; [13],-0.315 ± 0.028
same,promoter activity interaction Z-score,[1]; [14],0.1 ± 1.2
same,promoter activity interaction Z-score,[1]; [15],-0.777 ± 0.35
same,promoter activity interaction Z-score,[1]; [16],-0.438 ± 0.64
same,promoter activity interaction Z-score,[1]; [17],-0.167 ± 0.27
same,promoter activity interaction Z-score,[1]; [18],0.558 ± 0.36
same,promoter activity interaction Z-score,[1]; [19],0.106 ± 1
same,promoter activity interaction Z-score,[2]; [4],0.274 ± 0.098
same,promoter activity interaction Z-score,[2]; [5],-0.206 ± 0.075
same,promoter activity interaction Z-score,[2]; [6],0.0559 ± 0.11
same,promoter activity interaction Z-score,[2]; [7],-0.266 ± 0.045
same,promoter activity interaction Z-score,[2]; [8],0.0799 ± 0.065
same,promoter activity interaction Z-score,[2]; [9],-0.198 ± 0.084
same,promoter activity interaction Z-score,[2]; [10],0.0141 ± 0.1
same,promoter activity interaction Z-score,[2]; [11],-0.247 ± 0.054
same,promoter activity interaction Z-score,[2]; [12],-0.0463 ± 0.13
same,promoter activity interaction Z-score,[2]; [13],-0.321 ± 0.095
same,promoter activity interaction Z-score,[2]; [14],-0.185 ± 0.0079
same,promoter activity interaction Z-score,[2]; [15],-0.58 ± 0.1
same,promoter activity interaction Z-score,[2]; [16],-0.0782 ± 0.16
same,promoter activity interaction Z-score,[2]; [17],-0.3408 ± 0.003
same,promoter activity interaction Z-score,[2]; [18],-0.284 ± 0.044
same,promoter activity interaction Z-score,[2]; [19],-0.743 ± 0.29
same,promoter activity interaction Z-score,[3]; [4],0.184 ± 0.076
same,promoter activity interaction Z-score,[3]; [5],0.724 ± 1.1
same,promoter activity interaction Z-score,[3]; [6],0.231 ± 1.1
same,promoter activity interaction Z-score,[3]; [7],-0.0445 ± 0.42
same,promoter activity interaction Z-score,[3]; [8],-0.258 ± 0.085
same,promoter activity interaction Z-score,[3]; [9],0.509 ± 1.2
same,promoter activity interaction Z-score,[3]; [10],0.65 ± 0.86
same,promoter activity interaction Z-score,[3]; [11],-1.3 ± 0.73
same,promoter activity interaction Z-score,[3]; [12],0.153 ± 0.86
same,promoter activity interaction Z-score,[3]; [13],0.621 ± 0.97
same,promoter activity interaction Z-score,[3]; [14],0.0433 ± 0.14
same,promoter activity interaction Z-score,[3]; [15],-0.413 ± 0.29
same,promoter activity interaction Z-score,[3]; [16],-0.363 ± 0.23
same,promoter activity interaction Z-score,[3]; [17],0.0951 ± 0.92
same,promoter activity interaction Z-score,[3]; [18],0.261 ± 1.6
same,promoter activity interaction Z-score,[3]; [19],0.18 ± 0.34
